# Source: the supplement of paper PMC11417369
# ± gives the standard deviation of the averaged measurements. In all, about 25,000 sequences were measured (“ln(normalized median fluorescence intensity)”: median about 7.9, highest 2% from about 11 on). Shown is part of a subset that was picked to be rich in the highest values.
# Test system: PfAP2-I AP2 domain 3 (GST-tagged)
# Experiment: gcPBM binding intensity (ln(normalized median fluorescence intensity)); higher = stronger DNA binding
# In short: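 GST-tagged P. falciparum DNA-binding domains, expressed in E. coli (about 25 μg on average), were applied for 1 h to an Agilent 4 × 180k array of primer-extended double-stranded 36-bp intergenic genomic probes plus negative controls. The binding buffer was 1× PBS with 1% milk, 0.2 mg/ml BSA, 0.5% salmon testes DNA and 0.03% Triton X-100. Bound protein was detected with Alexa488 anti-GST antibody and scanned at 488 nm. Binding intensity is the highest Masliner-normalised natural-log median intensity across replicate spots of either probe orientation.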
row,Sequence,gcPBM binding intensity (ln)
1,GCATGCACGGAAAAAAGTACATATATAAATTTGGTT [XGTACX_site3393],8.2 ± 0.52
2,AATTTATATAATTTTGTGCACAATATTCATGTATAT,11 ± 0.14
3,TAAATAATTTATAAGTGTACTATTATTGCACGAATA [XGTACX_site7715],11.1 ± 0.57
4,GTAGGCATTAAAAAATGTACAAAATATTATGAATTG [XGTACX_site1615],7.65 ± 0.55
5,TAAAAAATAAAATACACACACATATATATATATATA [CACACA_site1323],9.33 ± 0.2
6,AAAATTAAAAATAACACACACATATTTATATTTATA [CACACA_site7329],7.59 ± 0.4
7,TTATTTTATTTTTGTGCACACTGATAAATTGAAAAG [CACACA_site2949],10.8 ± 0.22
8,TGATTCAATTTATGCACACTAAAAATTAATTATATT [CACACA_site271],9.65 ± 0.23
9,GATAATCAGAATGGGGTGCAAAGAAAAAAAAAAAAA,10.7 ± 0.46
10,TTTTATTGTTGTTATACACACCATATAAAATATTTC [CACACA_site4983],7.92 ± 0.6
11,TTCATTAAAGTTATTACACACAGTTCTTCAACCAAA [CACACA_site7613],7.88 ± 0.46
12,TTTTTTTTTTTTGTAGTGCAAATTAAAAATATATGT,10.6 ± 0.53
13,TATAAATAGATATATACACACTTGTGCAGAATATTA [CACACA_site7112],9.37 ± 0.099
14,TTTTTTTCATAAGAAGCACACAAAAAATGATAGAGA [CACACA_site8401],8.29 ± 0.4
15,ATTATAAAAGAATTTTTTTTTATTTCATTAAAATAT [CACACA_negctrl_site1137],7.09 ± 0.47
16,ATTCTTAAAAAATAAGTGCAAAATAATTAAATAAAT,10.23 ± 0.014
17,ATATATATATATATATGTACTTATAAGGTATATTTA [XGTACX_site3327],9.35 ± 0.52
18,GGTGCACCCATATACACACACAAATACAATGATAAA [CACACA_site1132],9.99 ± 0.56
19,ATTGAACACATCTATGCATGCACGGAAAAAAGTACA [TGCATGCA_site401],11 ± 0.28
20,TCTTTCTCTCTTCAAAGTACATATAATATATACTTC [XGTACX_site7982],7.88 ± 0.52

row,Sequence,gcPBM binding intensity (ln)
1,TATATATATATATATGTGCACTGAAAGAATTATACA [GTGCAC_site9586],10.7 ± 0.13
2,GCCATTAATTTATACACACACATTATAACTTTTTAT [CACACA_site6492],8.29 ± 0.49
3,AAAATAATAATAGGCACACATATATATATATATATA [CACACA_site2058],9.36 ± 0.32
4,TTCCAAAAAGTTATTACACACATATGTGCACATATA [CACACA_site6465],10 ± 0.4
5,TATTTCTGATTATTTTGTACACATTATATATAATGC [XGTACX_site6990],8.04 ± 0.29
6,AAATTAAAGATAAAAGTGCAAAATTATAAATTTATT,9.64 ± 0.071
7,TATATATATATGTAATGTACATAAATTTTATACCTT [XGTACX_site6991],9.27 ± 0.53
8,TACTGCCTTCCATACCCACACACTTCCCATATATTT [CACACA_site2705],8.44 ± 0.69
9,ATGTTCTTTAAAACCACACACCCCCCAACCCCCCTC [CACACA_site2373],10.6 ± 0.36
10,ATAAATTTTTAAACAGCACACATAAATATAATATAT [CACACA_site8691],8.28 ± 0.4
11,AAAAATAAAAGGTGTGCACACAAAAATATATATATA [CACACA_site8507],9.74 ± 0.26
12,ATTAAAATTTAAAATACACACACATATATATAATAT [CACACA_site8612],7.91 ± 0.42
13,AGTGACACCAAAGGGGTGCAATGAAATTAAAAATAT,10.7 ± 0.24
14,ATTTCCCCAACGTGGGTGCATATATTTATGTGTGAA [GTGCAC_site9439],10.9 ± 0.82
15,GGTATATTAAAATAGGTGCATAAAACTAAGAGAAAA [GTGCAC_site9781],11.3 ± 0.54
16,AATTCTTTACTATTCACACATATAAATATTCACTTT [CACACA_site4886],8 ± 0.7
17,AAATTATAATATAATACACACATAAAAAAAAAATCA [CACACA_site3634],7.76 ± 0.45
18,AAAATTTATAGTATGGTGCATAAAAATATATATATA,11.4 ± 0.23
19,ATATATTTTTATATAGTGCAAGTAATAAAAAGGAAT,10.04 ± 0.099
20,ACATTAAGACACATTGCACACGTGCACCCATAGAAA [CACACA_site8029],10.965 ± 0.007

row,Sequence,gcPBM binding intensity (ln)
1,TTCAATAGTAAGTATACACACATATATATATATAAA [CACACA_site2687],7.82 ± 0.47
2,TTAAAAAATATATGCGTGCACTAATATTTCATATGC,11.5 ± 0.2
3,TTGTTCATTATGCACAGTACATAAAAAGTAAAAAAA [XGTACX_site2403],10 ± 0.65
4,TTTGTATTAAAAAAAAAAAAAAAAAAAATGAATAAA [TGCATGCA_negctrl_site292],7.34 ± 0.41
5,ACAGAATATTTAATTCAACACACATACATATTTATT [CACACA_site8734],7.61 ± 0.52
6,ATATATTATATTATATGTACTTAAAAAAGTGCAAAG [XGTACX_site318],8.485 ± 0.035
7,TTTTTTTTTTTTTTTGTGCACAATTATTTCAATTTT [GTGCAC_site9884],10.9 ± 0.79
8,AATATAATATAATGCACACATAAACAAAAAAAAAAT [CACACA_site1304],10.9 ± 0.96
9,ATTTTTTTATTTTGTGCACACACATAAAAATATATA [CACACA_site762],11.1 ± 0.27
10,ATATTTTATTATATAGGTACACATAATTTCATGTAA [XGTACX_site415],7.83 ± 0.52
11,ATTTATATGCACCATTGTACGTTTTATAAAGTTTGG [XGTACX_site3755],11.6 ± 0.83
12,ACCTTATAAAAAAAAAGTACATATATAAATAATAAA [XGTACX_site4338],8.29 ± 0.13
13,TATTGGATCACACAAAAATGTATAAATAAATAGAAA [TGCATGCA_negctrl_site490],7.7 ± 0.61
14,AAATATTATTGACGATGTACTTCTATTCATAAGTAT [XGTACX_site3964],7.55 ± 0.5
15,TTACATACAATTGGTGTGCACATATATATATATATA,10.29 ± 0.049
16,ACATGAAACTATAAACGTACATACATACATATATAT [XGTACX_site5011],8.09 ± 0.6
17,GATAGATAATATTTTAGTACATAAACAATTAAATAT [XGTACX_site4125],7.91 ± 0.44
18,AGTTTGTTTTTTTTTTTTTTTTCCTGTCACAAACAA [CACACA_negctrl_site1093],8.22 ± 0.62
19,AATATATGTTTAATTTCACACACAAATATACATTTT [CACACA_site9385],7.69 ± 0.65
